What follows are molecules tested against fMet-Leu-Phe receptor (Homo sapiens) (UniProt P21462) (assay: human FPR1 ligand displacement single-point test – cell-based, single concentration, selectivity assay for FPRL1 ligand SAR project, SAR follow-up (AID 763)). Conditions: FPR1-expressing cells, fluorescent ligand binding inhibition, active compounds read high; at 5.4 µM unless noted; call rule not given here.
Chain of fMet-Leu-Phe receptor (Homo sapiens) (P21462 whole entry, looked up): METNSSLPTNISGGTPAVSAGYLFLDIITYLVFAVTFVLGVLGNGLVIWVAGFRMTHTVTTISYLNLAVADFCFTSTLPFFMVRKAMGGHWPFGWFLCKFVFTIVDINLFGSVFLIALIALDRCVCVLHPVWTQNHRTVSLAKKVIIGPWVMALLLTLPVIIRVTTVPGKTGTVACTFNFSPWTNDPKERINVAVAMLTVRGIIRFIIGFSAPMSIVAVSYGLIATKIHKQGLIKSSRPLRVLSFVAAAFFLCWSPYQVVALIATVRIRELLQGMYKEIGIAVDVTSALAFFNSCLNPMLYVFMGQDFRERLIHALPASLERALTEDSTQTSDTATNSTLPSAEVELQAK

inhibition, inactive:
COc1ccccc1N1CCN(c2nc(-c3ccc(F)cc3)cc(C(F)(F)F)n2)CC1 -1.1% [at 5.1 µM]
O=C(C1CCCCC1)N1CCN(c2nc(-c3ccccc3Cl)c3cc(Br)ccc3n2)CC1 3.4% [at 4.3 µM]
CC1(C)CC(=O)c2cnc(N3CCN(Cc4ccc5c(c4)OCO5)CC3)nc2C1 11.3% [at 5.6 µM]
Fc1ccc(-c2cc(C(F)(F)F)nc(N3CCN(c4cccc(Cl)c4)CC3)n2)cc1 5.6% [at 5.1 µM]
CCOc1ccc(C(=O)Nc2cc(-c3cn4cccnc4n3)ccc2OC)cc1 -6.6% [at 5.7 µM]
CC1CCc2nc(N3CCN(Cc4ccccc4)CC3)nc(C(F)(F)F)c2C1 (stereo not drawn) 4.7% [at 5.7 µM]
COc1ccc(-c2cn3cccnc3n2)cc1NC(=O)CCc1ccccc1 6.4% [at 6 µM]
CCOC(=O)N1CCN(c2nc(-c3ccc(OC)cc3)cc(C(F)(F)F)n2)CC1 -5.3%
CCOC(=O)N1CCN(c2nc(-c3cccc(Cl)c3)c3c(n2)-c2ccccc2OC3)CC1 3.2% [at 4.9 µM]
Cc1ccc(-c2cc(C(F)F)nc(N3CCN(c4cccc(Cl)c4)CC3)n2)cc1 2.7%
COc1cc(OC)cc(C(=O)Nc2cc(-c3cn4cccnc4n3)ccc2OC)c1 4.4% [at 5.5 µM]
O=C(O)C1CC=CCC1C(=O)N1CCN(c2nc(-c3ccccc3Cl)c3cc(Br)ccc3n2)CC1 (stereo not drawn) 5.3% [at 4 µM]
Cc1ccc2nc(N3CCN(C(=O)CCC(=O)O)CC3)nc(-c3ccccc3)c2c1 5.7% [at 5.5 µM]
CCCCOc1ccc(C(=O)Nc2cc(-c3cn4cccnc4n3)ccc2OC)cc1 2.6% [at 5.3 µM]
O=C(O)CCC(=O)N1CCN(c2nc(-c3ccccc3)c3ccccc3n2)CC1 6.1% [at 5.7 µM]
Clc1cccc(-c2nc(N3CCN(C4CCCCC4)CC3)nc3c2COc2ccccc2-3)c1 -4.5% [at 4.8 µM]
CCCC(=O)Nc1cc(-c2cn3cccnc3n2)ccc1OC 0.5% [at 7.2 µM]
CC(C)(C)OC(=O)N1CCN(c2nc(-c3ccccc3Cl)c3cc(Br)ccc3n2)CC1 8.5% [at 4.4 µM]
FC(F)(F)c1cc(-c2ccccc2)nc(N2CCN(c3ccccc3)CC2)n1 2.9% [at 5.8 µM]
COc1ccc(-c2cn3cccnc3n2)cc1NC(=O)c1ccco1 1.3% [at 6.7 µM]
CCOC(=O)N1CCN(c2nc(-c3ccccc3OC)cc(C(F)(F)F)n2)CC1 1%
COc1ccc(-c2cn3cccnc3n2)cc1NC(=O)c1ccc(Br)o1 0.9%
COc1ccccc1-c1cc(C(F)(F)F)nc(N2CCN(C)CC2)n1 5% [at 6.3 µM]
COc1ccc(-c2cn3cccnc3n2)cc1NC(=O)c1ccccc1Cl -3.1% [at 5.9 µM]
Brc1ccc2nc(N3CCN(c4ccccc4)CC3)nc(-c3ccccc3)c2c1 0.6% [at 5 µM]
CCOC(=O)N1CCN(c2nc(-c3ccccc3)cc(C(F)(F)F)n2)CC1 1.5% [at 5.8 µM]
Cc1ccc(C(=O)N2CCN(c3nc(-c4ccccc4)c4cc(Br)ccc4n3)CC2)cc1 -4.3% [at 4.6 µM]
COc1cccc(-c2cc(C(F)(F)F)nc(N3CCN(Cc4ccccc4)CC3)n2)c1 -16.6% [at 5.2 µM]
COc1ccc(-c2cn3cccnc3n2)cc1NC(=O)c1ccccc1OC 3.8% [at 5.9 µM]
CCOC(=O)N1CCN(c2nc(-c3ccc(Cl)cc3)cc(C(F)(F)F)n2)CC1 -2.8%
N#Cc1cc(-c2ccccc2)nc(N2CCN(c3ccccc3)CC2)n1 -6% [at 6.5 µM]
CCC(=O)Nc1cc(-c2cn3cccnc3n2)ccc1OC 5% [at 7.5 µM]
CCCC(CCC)C(=O)Nc1cc(-c2cn3cccnc3n2)ccc1OC -2% [at 6.1 µM]
